Compounds without any hit were thinned out: in the full panel of roughly 83,000, 20% have a hit.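 Activity criterion: percent growth below 10, measured after cells in 96-well plates were exposed to a single compound concentration for 48 hours.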 Active and inactive are the calls of the source.

The experiment deals with HL-60(TB) leukemia. Nature of the experiment: NCI-60 one-dose screen, 48 h (100 = growth as untreated, 0 = no growth, -100 = all killed). The following applies: 10 µM unless noted.
For `Cc1ccc(Nc2nccc(N(C)c3ccc4c(C)n(C)nc4c3)n2)cc1S(N)(=O)=O`, the growth was 5.08% (active). Take `NC(=O)c1cnc(Nc2cccc(N)c2)nc1NCCCNC(=O)C1CCC1`: the growth was 55.2% (inactive). `CCOC(=O)c1cc(C(=O)c2cc(OC)cc(OC)c2)n2ccc3ccccc3c12`: the growth was 103% (inactive).

Turning to `NC(N)=Nc1ccc(/C=C2\C=Cc3ccccc32)cc1`, the growth was 61.6% (inactive). Take `COc1ccc2[nH]c(=O)c(CNc3ccc(Nc4nccc(-c5ccc(Cl)cc5)n4)cc3)cc2c1`: the growth was 78.2% (inactive). Regarding `O=C1c2ccccc2C(=O)c2c1cccc2-n1nnc2ccccc21`, the growth is 82.1% (inactive). To `COc1cc(OC)c2c(=O)c(O)c(-c3ccccc3)oc2c1` belongs 53.4% (inactive); to `Cc1ccc(-c2nc(-c3cn(C)c4ncccc34)cs2)cc1`, 16.2% [100 µM] (inactive).

Take `O=P([O-])(O)OP(=O)([O-])O.[NH-][C@H]1CCCC[C@@H]1[NH-].[OH-].[OH-].[Pt+4]`: the growth was 111% (inactive). As for `O=C(Nc1ncc(Cc2ccc(Cl)cc2)s1)c1ccc2c(c1)OCCO2`, the growth is -49.3% (active). For `CCN1C(=O)N(CC)C2Nn3c(s/c(=C4\C(=O)N(CC(C)C)c5ccccc54)c3=O)=NC21` (centres undefined), the growth was 18.9% (inactive). Consider `Cc1ccc2c(c1)=C/C(=C\c1cc(-c3ccccc3)[nH]c1O)C(=O)N=2`, for which the growth was -4.3% (active). The same measure for `CCN(CC)CCCOc1ccc2ncnc(Nc3ccc(Oc4cccc(C(F)(F)F)c4)c(Cl)c3)c2c1`: -45.2% (active). The same measure for `COc1ccc2nc3ccccc3c(NCCNCC(C)O)c2c1` (centres undefined): 14.2% (inactive).

Values taken from PubChem BioAssay (NCI).
